About 4,600 (8.5%) of roughly 54,000 sequences were called active. This is one part of a sample in which actives are shown more often than they occur. Rule as the data show it: active = GI50 up to about 1.1 µM and inactive = higher. Entries with a potency or affinity are not part of this list.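 1) Cells in 96-well plates. 2) Compound, 48 h, 5 concentrations. 3) Linear interpolation between surrounding doses. 4) Unreached endpoint = highest concentration. The concentration for 50% growth inhibition is given as GI50.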

For this test, the system named is LOX IMVI. Nature of the test: NCI tumour cell line growth inhibition, 48 h.
CISPLATIN, CHEMBL11359 came in with a GI50 of 1.41 µM.
With “[Bis(aminomethyl)dimethylsilane]tetrachloroplatinum(IV), CHEMBL2146190”, the GI50 is 7.48 µM.
Consider “cis-Bis[[(trimethylsilyl)methyl]amino]tetrachloroplatinum(IV), CHEMBL2146191”, for which the GI50 was 5.48 µM.
Under “[Bis(aminomethyl)ethylmethylsilane]tetrachloroplatinum(IV), CHEMBL2146192” stands 7.41 µM; under “[Bis(aminomethyl)tetramethylenesilane]tetrachloropaltinum(IV), CHEMBL2146189”, 3.26 µM.
For the substance “[Bis(aminomethyl)pentamethylenesilane]dichloropaltinum(II), CHEMBL2146202”, the GI50 came out at 0.889 µM.
Under “[Bis(aminomethyl)tetramethylenesilane]dichloropaltinum(II), CHEMBL2146205” stands 22.3 µM.
Substance “[Bis(aminomethyl)pentamethylenesilane]tetrachloropaltinum(IV), CHEMBL2146204” yielded a GI50 of 0.74 µM.
Under “[Bis(aminomethyl)dimethylsilane]dichloroplatinum (II), CHEMBL2146201” stands 38.6 µM; under “mu-(1,7-nanodiamine-N,N')bis-(cis-aminedichloroplatimum (II)), CHEMBL2146215”, 12.6 µM.

The values are drawn from ChEMBL document CHEMBL1201862, “PubChem BioAssay data set” (2004).
